Only some compounds are listed: those with a hit (about 0.52% of all), similar ones and a draw of the others.
USP2a block – USP2a (human) protease inhibition; Potency, µM (titrated, usually from 38.3 µM), for inactives: at the top dose activity change, negative = inhibition, hits mostly inhibitors; hit rate 0.01% among 330,000; USP2 core, Ub-CHOP2 coupled fluorogenic reporter, 485/531; O75604; AID 463254;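 also: potency is read from the fitted curve at half-maximal effect; plate controls were DMSO wells for no effect and full inhibition by NEM control for full effect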
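USP2 core (10nM final) preincubated 30min RT with compound in 20mM Tris-HCl pH 8.0, 2mM CaCl2, 2mM beta-mercaptoethanol, 0.05% CHAPS; 25nM Ub-CHOP2 plus 25nM reporter substrate added, fluorescence (Ex485/Em531) read after 60min.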
GLS inh – blocks human kidney-isoform glutaminase activity. GLS enzymatic activity, qHTS titration. hit rate 0.21% among 410,000. Potency, µM (top dose mostly 45.5 µM), for the others: at the top dose activity change, negative = inhibition, most hits filed as inhibitors; also: potency is read from the fitted curve at half-maximal effect; % is scaled to controls: 0 for no effect and ±100 for the full control effect
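Read-out is an Amplex red fluorescence increase coupled through glutamate oxidase and HRP, measured before and after 30 min room-temperature incubation. hKGA is in 45 mM KH2PO4 (pH 8.2) with 0.02% Tween-20; glutamine added as 1mM solution.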
Tb PFK inh-1 – blocks T. brucei phosphofructokinase; hit rate 0.17% among 330,000; O15648; T. brucei PFK, ADP-Glo luminescence; Potency, µM (top dose mostly 57.5 µM), for the others: at the top dose activity, negative = inhibition, most hits filed as inhibitors;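 also: potency is read from the fitted curve at half-maximal effect; 0% = uninhibited 1x PFK enzyme wells and -100% = no-enzyme wells; nearly all actives have a fitted effect of over 60% in size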
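ADP-Glo luminescence quantified ADP after 45 min at room temperature, with 1.25 nM T. brucei PFK, 0.1 mM ATP and 0.5 mM fructose-6-phosphate in pH 8.0 TEA buffer. qHTS titrations up to 57 µM; curves classified by quality.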
Tb PGK inh – inhibitors of T. brucei phosphoglycerate kinase; PGK/GAPDH coupled, Kinase-Glo luminescence, 60 min; Potency, µM (top dose mostly 57.5 µM), inactives show at the highest dose activity change, negative = inhibition, hits mostly inhibitors; hit rate 0.043% among 380,000; AID 602233; also: potency is read from the fitted curve at half-maximal effect; % is scaled to controls: 0 for no effect and ±100 for the full control effect; nearly all actives have a fitted effect of over 60% in size
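Recombinant glycosomal PGK reaction used 1,3-bisphosphoglycerate generated in-well by GAPDH (100nM final) in 100mM TEA pH 7.6, 5mM MgCl2, 0.01% Tween-20. After 60 minutes at room temperature, ATP was read by Kinase-Glo Plus luminescence end-point.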
GCN5L2 inh-1 – GCN5L2 (KAT2A) acetyltransferase inhibition; AID 504327; hit rate 0.21% among 390,000; GCN5L2 HAT assay, ThioGlo1 CoA-SH fluorescence; Potency, µM (titrated, usually from 58.9 µM), for inactives: at the top dose activity change, negative = inhibition, actives largely listed as inhibitors; also: potency is read from the fitted curve at half-maximal effect; % is scaled to controls: 0 for no effect and ±100 for the full control effect
Target sequence (Q92830 whole entry, looked up): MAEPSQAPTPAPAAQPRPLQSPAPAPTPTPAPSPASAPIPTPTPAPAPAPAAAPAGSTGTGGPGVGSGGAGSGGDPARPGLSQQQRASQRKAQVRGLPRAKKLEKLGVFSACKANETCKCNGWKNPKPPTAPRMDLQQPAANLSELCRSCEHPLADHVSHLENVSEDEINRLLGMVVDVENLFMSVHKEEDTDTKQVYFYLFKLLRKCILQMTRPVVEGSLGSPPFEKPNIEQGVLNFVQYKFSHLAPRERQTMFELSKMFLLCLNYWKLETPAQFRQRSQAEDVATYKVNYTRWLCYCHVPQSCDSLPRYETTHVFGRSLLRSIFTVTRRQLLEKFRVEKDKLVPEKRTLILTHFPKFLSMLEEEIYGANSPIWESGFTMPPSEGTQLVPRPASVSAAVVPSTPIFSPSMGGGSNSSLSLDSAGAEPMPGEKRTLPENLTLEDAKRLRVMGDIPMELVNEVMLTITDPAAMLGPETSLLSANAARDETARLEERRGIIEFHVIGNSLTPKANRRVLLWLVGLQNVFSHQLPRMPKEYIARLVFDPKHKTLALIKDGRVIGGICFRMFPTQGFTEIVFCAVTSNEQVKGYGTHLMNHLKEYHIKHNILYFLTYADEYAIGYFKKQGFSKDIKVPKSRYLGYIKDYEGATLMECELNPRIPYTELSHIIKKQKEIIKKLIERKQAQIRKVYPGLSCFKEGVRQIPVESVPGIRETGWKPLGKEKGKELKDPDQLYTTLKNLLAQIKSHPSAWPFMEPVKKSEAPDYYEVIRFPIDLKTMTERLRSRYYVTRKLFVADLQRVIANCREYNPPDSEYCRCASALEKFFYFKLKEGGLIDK
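Compounds, pin-transferred from DMSO stocks, meet 20nM GCN5L2 for 15 min before the reaction begins with H3(1-25) peptide (75uM) and acetyl-CoA (70uM). Thiol-reactive ThioGlo1 reports CoA release over 20 min at room temperature.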
TbPFK ATP – inhibits T. brucei PFK measured by ATP depletion. shares compounds with Tb PFK inh-1. Tb PFK enzyme, ATP depletion, Kinase-Glo Plus luminescence. Potency, µM (highest dose often 57.5 µM), for inactives: top-dose inhibition. hit rate 47% among 1,100. AID 504636; calls by dose curve; also: potency is read from the fitted curve at half-maximal effect; nearly all actives have a fitted effect of over 60% in size
Tb PFK inh-2 – validation of T. brucei phosphofructokinase inhibitors; shares compounds with Tb PFK inh-1; purified T. brucei PFK, ADP-Glo luminescence, 45 min; Potency, µM (doses to about 57.5 µM), without a hit: at the top dose activity change, negative = inhibition, hits mostly inhibitors; hit rate 41% among 1,100;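 also: potency is read from the fitted curve at half-maximal effect; plate controls were full PFK enzyme control for no effect and no enzyme control for full effect; nearly all actives have a fitted effect of over 60% in size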
GCN5L2 inh-2 – confirmation of human GCN5L2 histone acetyltransferase inhibitors | AID 588347 | Potency, µM, actives largely listed as inhibitors | hit rate 70% among 140 | shares compounds with GCN5L2 inh-1 | GCN5L2 HAT, ThioGlo1 CoA fluorescence, 20 min
GLS hit conf – glutaminase (human) inhibition, hit confirmation; shares compounds with GLS inh; biochemical glutaminase enzyme inhibition assay; Potency, µM (titrated, usually from 46.1 µM), without a hit: top-dose activity change, negative = inhibition, hits mostly inhibitors; 35 tested, under 10 active; AID 624261; calls by dose curve
HRP GOx counter – counter-screen for glutaminase inhibitors: HRP coupled enzyme inhibition; HRP/glutamate oxidase coupled Amplex Red fluorescence counterscreen; activity change, negative = inhibition, % at 46.1 µM; shares compounds with GLS inh; 35 tested, under 10 active
GLS HEK tox – HEK-293 cytotoxicity, glutaminase hit confirmation; shares compounds with GLS inh; HEK-293 viability, CellTiter-Glo luminescence, 24 h; activity change, negative = cytotoxicity, % at 46.1 µM; 35 tested, under 10 active; AID 624264
* = called active by the depositor; u = inconclusive; x = no result shown; [ ] = remark or other dose. Unless noted, calls follow the shape of the dose curve; as a rule, active = well fitted curve in the direction sought with a large enough effect; inconclusive = small, poorly fitted or top-dose-only effect, or another doubt; inactive = no such curve, though single readings can be large; an effect the other way counts as inactive or inconclusive.

SMILES	USP2a block	GLS inh	Tb PFK inh-1	Tb PGK inh	GCN5L2 inh-1	TbPFK ATP	Tb PFK inh-2	GCN5L2 inh-2	others
CC[C@H](C)[C@H](NC(=O)[C@@H]1CCCN1C(=O)[C@H](CCC(=O)O)NC(=O)[C@@H](NC(=O)[C@H](Cc1ccccc1)NC(=O)[C@@H]1CCCN1C(=O)[C@@H](N)Cc1ccc(O)cc1)C(C)C)C(=O)O	x	x	x	x	-1.5%	x	x	x
O=C(CN1C(=O)CN=C(c2ccccc2)c2ccccc21)Nc1cccc(C(F)(F)F)c1	x	-1.0%	x	7.7%	-12.5%	x	x	x
Cc1cc(C(C#N)c2ccc(Cl)cc2)c(Cl)cc1NC(=O)c1cc(I)cc(I)c1O (configuration not stated)	2.4%	17.4%	0.8%	-27.6%	10µM*	x	x	u
Cc1ccc(S(=O)(=O)N2[C@@H](c3ccccc3F)C(C(=O)O)=CC[C@H]2c2ccc(Cl)c(Cl)c2)cc1	11.2µM*	17.8%	26.9µM*	-4.3%	28.2µM*	7.1%	1.1%	u
CC1(C)C(O)CC(=O)[C@]2(C)C1CC(=O)[C@]1(C)C2CC[C@@]2(C)C(c3ccoc3)OC(=O)C3O[C@@]321 (some centres not stated)	x	x	x	x	-7.8%	x	x	x
O=C(O)c1ccccc1NS(=O)(=O)c1cccc(-n2sc3ccccc3c2=O)c1	0.2%	7.08µM*	2.39µM*	-3.0%	0.447µM*	12µM*	23.9µM*	x	GLS hit conf=5.17µM*;HRP GOx counter=11.1;GLS HEK tox=8.4
CSCC[C@H](NC(=O)[C@H](Cc1ccccc1)NC(=O)CNC(=O)CNC(=O)[C@@H](N)Cc1ccc(O)cc1)C(=O)O	x	x	x	x	6.1%	x	x	x
O=C(CN1C(=O)/C(=C2\SC(=S)N(CCS(=O)(=O)O)C2=O)c2ccccc21)Nc1cccc(Br)c1	u	13.9%	26.9µM*	u	20µM*	4.26µM*	7.57µM*	11.5*
CCOC(=O)c1c(-c2ccco2)csc1NC(=O)COC(=O)c1cnccn1	1.5%	5.7%	6.75µM*	-6.4%	11.2µM*	23.9µM*	-27.2%	u
C[C@H](N)[C@@H](O)c1ccccc1	x	4.2%[20 µM]	x	x	-2.4%[21.4 µM]	x	x	x

Screening results (PubChem)
